Only some compounds are listed: those with a hit (about 2.9% of all), similar ones and a draw of the others.
NadD inh: blocks S. aureus nicotinate mononucleotide adenylyltransferase | purified NadD enzyme, colorimetric absorbance read-out | 0.78% of 360,000 active | inhibition, % at 20 µM; in the data active = inhibition above about 26%
H9c2 TAG inh: triacylglycerol accumulation inhibition | 0.66% of 230,000 active | H9c2 cells, Nile Red lipid (TAG) fluorescence; cells loaded with 200 µM oleic acid | inhibition, % at 12.5 µM;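 active = pattern-corrected inhibition of lipid staining of at least 50% with the nuclear-stain viability signal not falling by more than 50%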;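 note: 0% = DMSO wells and 100% = triacsin C control wells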
Cardio protect: myocardial damage modulation in H9c2 cells; protection from H2O2 cell death, % at 20 µM; H9c2 cardiomyocytes, H2O2 injury protection, ATPLite, 2 h; 0.63% of 360,000 active;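 active = compounds giving at least 50% protection of heart cells from peroxide-induced death in the single-dose screen, raw or plate-pattern-corrected value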;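 note: 0% = DMSO wells with peroxide and 100% = DMSO wells without peroxide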
PfG6PD inh: PfG6PD (Plasmodium falciparum) enzyme inhibition. PfGluPho enzyme, NADPH resazurin-diaphorase fluorescence. inhibition, % at 20 µM. 0.78% of 350,000 active;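 active = inhibition reaching at least a set limit at 20 µM in the primary screen, cut at about 59% in these data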;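 note: 0% = DMSO wells with substrate and 100% = DMSO wells lacking glucose-6-phosphate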
APOBEC3G inh: blocks human APOBEC3G single-stranded DNA deamination. Q9HC16. recombinant A3G, ssDNA deamination FAM/TAMRA fluorescence. inhibition, % at 20 µM. 0.28% of 330,000 active;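 active = inhibition of at least 40% at 20 µM, with no more than 30% in the related APOBEC3A deaminase screen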;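 note: plate controls were DMSO wells with A3G for no effect and wells lacking A3G enzyme for full effect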
Target sequence (Q9HC16 whole entry, looked up): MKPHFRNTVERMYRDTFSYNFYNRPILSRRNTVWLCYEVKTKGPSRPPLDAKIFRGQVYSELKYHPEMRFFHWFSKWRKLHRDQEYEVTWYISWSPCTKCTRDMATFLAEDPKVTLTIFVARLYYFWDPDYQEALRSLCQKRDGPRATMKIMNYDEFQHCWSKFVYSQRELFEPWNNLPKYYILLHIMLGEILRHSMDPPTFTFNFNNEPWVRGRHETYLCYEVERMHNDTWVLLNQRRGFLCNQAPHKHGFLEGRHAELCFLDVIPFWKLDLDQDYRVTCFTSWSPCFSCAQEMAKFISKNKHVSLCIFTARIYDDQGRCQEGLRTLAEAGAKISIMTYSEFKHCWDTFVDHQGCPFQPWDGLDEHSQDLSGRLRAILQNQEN
APOBEC3A inh: human APOBEC3A DNA deaminase inhibition; P31941; recombinant A3A, FAM/TAMRA ssDNA deamination fluorescence; inhibition, % at 20 µM; 0.41% of 330,000 active; AID 493011;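 active = at least 40% inhibition at 20 µM here, with at most 30% in a related deaminase screen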;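 note: plate controls were A3A with DMSO for no effect and wells lacking A3A enzyme for full effect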
Target sequence (P31941 whole entry, looked up): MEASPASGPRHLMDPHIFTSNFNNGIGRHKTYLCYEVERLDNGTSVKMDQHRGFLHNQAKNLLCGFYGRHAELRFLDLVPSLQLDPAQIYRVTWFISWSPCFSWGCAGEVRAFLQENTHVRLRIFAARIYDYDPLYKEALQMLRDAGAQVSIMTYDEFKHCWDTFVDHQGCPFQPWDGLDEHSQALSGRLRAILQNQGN
* = called active by the depositor; / = no result given.

SMILES	NadD inh	H9c2 TAG inh	Cardio protect	PfG6PD inh	APOBEC3G inh	APOBEC3A inh
C=C(C)C(=O)Nc1cccc(C2=NOC3(C2)C[C@@H](C(N)=O)N(C(=O)c2cc([N+](=O)[O-])cc([N+](=O)[O-])c2)C3)c1 (stereo partly drawn)	2.0	-3.0	-1.9	7.9	28.3	12.4
C#CCN(C[C@@H]1[C@@H](OC(=O)NCc2ccccc2F)[C@@H](OC(=O)NCc2ccccc2F)Cn2c(=O)n(CCCCCC)c(=O)n21)S(=O)(=O)c1ccc(C)cc1	4.9	24.0	-2.9	8.9	/	/
O=C1NC[C@H](c2ccccc2)OC(=O)[C@H](Cc2ccc(F)cc2)C/C=C\C[C@H]1CC(=O)N(CCO)Cc1ccccc1	-9.1	3.5	94.4*	-17.5	-9.5	-1.4
Cc1nn(-c2ccccc2)c(N2CCCC2)c1/C=N/NC(=O)c1cc(-c2cccnc2)nc2ccccc12	18.9	-16.0	59.2*	-5.5	-6.1	-1.4
COc1nnc(-c2ccc(C)c(S(=O)(=O)NCCO)c2)c2ccccc12	-6.9	/	62.2*	-6.2	-6.7	-12.5
Cc1ccsc1/C=N/N=C/c1sccc1C	-5.1	/	-13.6	12.5	2.3	-2.0
O=C1CCC(c2ccccc2)N1c1ccccc1 (stereo not drawn)	4.2	1.6	1.7	-3.0	/	/
CCCCCOc1ccc(Br)cc1/C(C)=N/NC1=NCCN1	1.8	68.8*	-31.8	6.4	-3.3	1.8
Cc1ccc(S(=O)(=O)NCc2cc(=O)n(C)c(=O)n2C)cc1C	3.1	/	-0.6	-15.6	7.1	3.2
COc1ccccc1N1CCN(C2CCCN(C(=O)CCN3CCCCO3)C2)CC1 (stereo not drawn)	-5.4	/	3.6	-3.9	1.0	0.4
CCC(C)Sc1cccc(-c2nc3ccc(Cl)cn3c2NCc2ccccc2)c1 (stereo not drawn)	31.2*	-6.7	-4.3	27.6	-1.4	-2.3
O=C(CSc1nc2ccccc2o1)NCc1n[nH]c(=O)c2ccccc12	1.2	0.6	57.0*	3.4	1.2	0.0
COc1ccc(-c2sc3cc(OC)c(OC)cc3c2C#CCCO)cc1	-18.1	2.1	3.5	14.2	-9.8	-6.0
COc1cc(C(=O)NNC(=O)c2ccc3ccccc3n2)cc(OC)c1OC	-6.1	14.4	60.6*	2.9	-4.0	0.5
Cc1cc(C)cc(C(=O)Nc2ccc(NC(=O)c3cccs3)cc2)c1	-1.4	4.7	49.4*	15.8	-3.6	-2.1
Cc1c(Cl)cccc1NC(=O)CNC(=O)Cc1n[nH]c(=O)c2ccccc12	-0.2	3.0	87.9*	5.0	-8.5	6.7
O=c1[nH]c2cc([N+](=O)[O-])ccc2c2ccccc12	-1.6	3.4	65.1*	12.3	/	/
CC(C)(C)c1ccc(Cn2c(=N)n(CC(O)c3ccco3)c3ccccc32)cc1 (stereo not drawn)	-0.6	107.1*	-27.1	7.1	-1.8	4.2
COc1ccc(OCC(=O)NCc2n[nH]c(=O)c3ccccc23)cc1	-0.2	10.7	77.8*	7.3	-1.6	0.2
CC(C)(C)OC(=O)C[C@@H]1C/C=C\C[C@@H](CC(=O)N[C@@H](CO)Cc2ccccc2)C(=O)NC[C@@H](c2ccccc2)OC1=O	0.6	7.5	64.7*	1.5	-6.0	1.3
N#C/C(=C\c1coc2ccccc2c1=O)C(N)=S	21.7	2.6	-16.6	54.6	6.1	0.9
Cc1cccc(NC2=C/C(=N/S(=O)(=O)c3cccs3)c3ccccc3C2=O)c1	4.1	90.5	-18.0	62.0*	/	/
O=C(CSc1nc2ccccc2o1)NCC(=O)c1ccccc1	-3.5	-3.1	10.5	-8.4	11.3	0.9
COCCN(C(=O)COC(=O)Cc1c[nH]c2ccccc12)c1c(N)n(Cc2ccccc2)c(=O)[nH]c1=O	-0.7	1.3	8.9	12.1	-4.8	-3.3
COC(=O)C1=C(C)NC(C)=C(C(=O)OC)C1c1cc2cc(C)ccc2[nH]c1=O	4.0	-43.4	3.1	-10.9	-6.7	-1.8
SMILES	NadD inh	H9c2 TAG inh	Cardio protect	PfG6PD inh	APOBEC3G inh	APOBEC3A inh
Cn1c(=O)[nH]c(=O)c2c1nc(N/N=C/c1ccncc1)n2Cc1ccc(Cl)cc1	7.4	30.9	34.3	13.4	-4.4	-5.4
COc1cc(/C=N/Nc2nc(C)nc3c2cnn3-c2ccccc2)ccc1O	9.1	57.2*	37.2	5.0	/	/
O=C1[C@H]2[C@@H](c3ccc(C(F)(F)F)cc3)N[C@]3(CCCN(Cc4ccc(F)cc4)C3=O)[C@H]2C(=O)N1Cc1ccccc1	-0.7	0.0	66.7*	35.6	/	/
Oc1cccc(/C=N/NC(=S)NCCN2CCOCC2)c1O	-5.9	11.1	48.9*	-14.4	1.9	-2.0
C/C(=N\NC(=O)COc1ccccc1-c1ccccc1)c1ccc(O)cc1O	19.0	1.9	54.5*	-8.7	-8.2	-0.2
CC1Nc2ncnc(N3CCN(c4ccccc4)CC3)c2N(Cc2ccc(Br)cc2)C1=O (stereo not drawn)	8.2	-10.1	61.7*	20.4	0.2	1.1
O=C(NNc1nc2c(F)cccc2s1)c1cc(=O)c2ccccc2o1	14.9	-1.7	-0.3	2.6	-0.5	-1.0
COc1cc(C(=O)N/N=C(\c2ccccc2)c2ccccn2)cc(OC)c1OC	-0.9	19.3	78.0*	-3.8	0.4	-2.6
CN1CCc2c(sc(NC(=O)c3ccc4ccccc4c3)c2C(N)=O)C1	4.2	27.9	-7.7	/	-6.5	-3.2
Cc1ccsc1C=Nc1ccc(O)cc1	4.4	/	-5.7	84.0*	10.1	2.5
O=C(OCc1nnc(-c2ccc(Br)cc2)o1)c1cncc(Br)c1	-3.3	14.3	-8.9	4.6	-0.8	2.5
C=CCn1c(-c2cccc(S(=O)(=O)N3CCOCC3)c2)n[nH]c1=S	2.6	-15.2	1.8	27.6	37.5	-5.5
Brc1cc2c(cc1/C=N/Nc1nc(N3CCCC3)nc(N3CCOCC3)n1)OCO2	6.9	14.1	63.3*	15.8	-2.3	0.7
Clc1cccc(C2Nc3cccc4cccc(c34)N2)c1	27.5*	/	3.9	21.2	20.9	4.6
C[C@@H]1CN([C@@H](C)CO)C(=O)CCCn2nncc2CO[C@@H]1CN(C)S(=O)(=O)c1ccc2ccccc2c1	4.3	2.8	3.7	-8.1	/	/
O=[N+]([O-])c1cc(CN2CCN(c3ccccc3)CC2)c(O)c2ncccc12	71.2*	36.6	24.3	2.3	-2.0	0.9
O=C(NN=Cc1cccc([N+](=O)[O-])c1)c1cc(-c2cccnc2)nc2ccccc12	7.8	-11.3	51.0*	23.5	-6.6	-3.8
CCCC(c1nnnn1C(C)(C)CC)N(CCCO)Cc1cc2cc(C)cc(C)c2[nH]c1=O (stereo not drawn)	2.0	-36.6	59.3*	21.1	-11.4	-5.4
O=S(=O)(Nc1cccc(S(=O)(=O)N2CCOCC2)c1)c1cccs1	-4.4	6.2	3.9	-7.8	-5.8	-0.2
